# Results taken from PubChem BioAssay (NCATS).
# Values without a mark were called inactive. Activity calls are given as the source filed them. The call rests on the fitted dose curve; in most records, active means well fitted inhibition curve with a large enough effect; inconclusive means small, poorly fitted or top-dose-only effect; inactive means flat fitted curve, though single readings scatter.
# Molecular target: DNA dC->dU-editing enzyme APOBEC-3G (Homo sapiens) (UniProt Q9HC16)
# Assay: qHTS for inhibitors of Vif-A3G interactions: Validation (AID 588379); on activity change, negative = inhibition: 0% is about no effect
# Conditions: Vif-A3G protein interaction assay; series mostly up to 46.1 µM; activity change, negative = inhibition: at the top concentration
# Procedure, shortened: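 HeLa cells stably expressing Vif and A3G-eYFP, 700 cells/well, incubated overnight at 37 deg C, then exposed to compound overnight at 37 deg C. Inhibition of Vif-mediated degradation read as increased yellow fluorescence (Ex 488/Em 500-530) by laser-scanning cytometry.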
# Potency means the concentration at half of the fitted maximal effect.
# Chain of DNA dC->dU-editing enzyme APOBEC-3G (Homo sapiens) (Q9HC16 whole entry, looked up): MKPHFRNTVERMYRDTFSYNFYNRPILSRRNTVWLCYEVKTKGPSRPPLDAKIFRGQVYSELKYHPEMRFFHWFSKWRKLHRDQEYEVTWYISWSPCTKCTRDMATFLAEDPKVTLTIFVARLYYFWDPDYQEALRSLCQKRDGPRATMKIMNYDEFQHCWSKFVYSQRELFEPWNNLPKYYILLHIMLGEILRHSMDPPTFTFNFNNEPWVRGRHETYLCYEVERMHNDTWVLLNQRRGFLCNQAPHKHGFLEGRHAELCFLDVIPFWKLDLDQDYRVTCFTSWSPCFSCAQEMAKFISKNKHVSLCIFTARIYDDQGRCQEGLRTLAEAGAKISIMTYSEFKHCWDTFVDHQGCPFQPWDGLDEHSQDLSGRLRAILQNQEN
Structure (SMILES),"activity change, negative = inhibition [%]",Potency
COCc1nc2c([nH]1)c(=O)n(C)c(=O)n2CC(C)C,1.48,–
C=C1C(=O)O[C@@H]2[C@H]3O[C@]3(C)CCC=C(C)CC[C@@H]12,-5.82,–
O=C(O)C1=CCCN(CCON=C(c2ccccc2)c2ccccc2)C1,-3.76,–
CN1CCc2cc(Cl)c(O)cc2[C@@H](c2ccccc2)C1,0.524,–
CC(C)NC[C@H](O)COc1cccc2ccccc12,1.4,–
O=C(O)/C=C/c1ccc(O)c(O)c1,2.5,–
O=C(O)c1ccccc1Nc1cccc(OCc2ccc3ccccc3n2)c1,-1.49,–
NC[C@@H]1O[C@H](c2ccccc2)Cc2c1ccc(O)c2O,1.92,–
CN(C)CCCc1cc(C(=O)Nc2ccc(-c3ccncc3)cc2)ccc1O,-0.205,–
CC(C)(CO)Cc1cc(C(C)(C)C)c(O)c(C(C)(C)C)c1,0.237,–
Cc1nc(N=Nc2cc(S(=O)(=O)O)c3cc([N+](=O)[O-])cc(S(=O)(=O)O)c3c2)c(COP(=O)(O)O)c(C=O)c1O,-5.96,–
NC(N)=NC(N)=Nc1ccccc1,-0.269,–
O=C(O)C1=CCNCC1,0.175,–
CCCCCC[C@@H]([C@@H](C)O)n1cnc2c(N)ncnc21,1.12,–
Oc1cc(O)c2c(c1)O[C@H](c1ccc(O)c(O)c1)[C@@H](O)C2,3.51,–
CNC(=O)c1cc2c(cn1)[nH]c1ccccc12,-2.69,–
CCn1c(=O)[nH]c2cc(Cl)c(Cl)cc21,0.438,–
CCSC(=N)N,-5.81,–

Structure (SMILES),"activity change, negative = inhibition [%]",Potency
NC/C=C\C(=O)O,-0.302,–
COC(=O)[C@H](NC(=O)c1cc(-c2ccccc2)nc2ccccc12)c1ccccc1,-0.731,–
O=C1Nc2ccc(I)cc2/C1=C/c1cc(Br)c(O)c(Br)c1,–,4.22 µM (active)
O=C1OC(=O)C2C3CCC(O3)C12 (stereo not given),-14.5,–
CN[C@H](CC(=O)O)C(=O)O,1.15,–
Cn1cc(C(=O)OCC2CCN(CCNS(C)(=O)=O)CC2)c2ccccc21,1.87,–
N[C@H](C(=O)O)c1cc(O)cc(O)c1,–,inactive
CCc1ccc2c(-c3cccc(Cl)c3)nc(=O)n(CC)c2n1,-9.36,–
N[C@@H](CS(=O)O)C(=O)O,-6.36,–
O=S(=O)(c1cccc2c(Cl)cccc12)N1CCCNCC1,1.74,–
CSC(=N)N,-5.4,–
CC[C@H](NC(=O)c1c(C)c(-c2ccccc2)nc2ccccc12)c1ccccc1,-2.11,–
NCCCCN=C(N)N,-5.71,–
N=C(N)SCCN,1.89,–
Cc1nc2c(OCc3ccccc3)cccn2c1CC#N,-1.54,–
NCCCNCCCCNCCCN,5.97,–
CCCCCCN(CCCCCC)C(=O)Cc1c(-c2ccc(F)cc2)[nH]c2ccccc12,-1.03,–
